# Reference: the supplement of paper PMC12067926
# Values without a mark were called inactive.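 Rule for the calls: active = growth AUC significantly below the DMSO wells by Dunnett test; inactive = the rest.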
# Test system: Pseudomonas 4 (Pseudomonas peli)
# Assay: relative growth (AUC of 72 h growth curve relative to DMSO control, dAUC) (ratio); higher = more growth (less inhibition), active = hit call of the paper
# Details: 20 µM
# Procedure, shortened: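 Cultures grown to carrying capacity in Luria–Bertani medium, drawn from Icelandic stream sediment and Silwood Park soil isolates and whole sediment communities, were diluted 1:100 into 96-well plates with each chemical at 20 µM (1% DMSO) and read at A600 hourly for 72 h. The spline-integrated area under the growth curve, divided by the mean of the DMSO controls, is reported as relative growth (dAUC). Values are means of three biological replicates.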
row,SMILES,relative growth
1,Nc1c([N+](=O)[O-])ccc(Oc2ccccc2)c1Cl,0.949
2,C/C(=N\C#N)N(C)Cc1ccc(Cl)nc1,0.991
3,CCC(C)(C)C(=O)OC1=C(c2ccc(Cl)cc2Cl)C(=O)OC12CCCCC2,1
4,CC1(C)CON(Cc2ccccc2Cl)C1=O,0.975
5,CC[C@H](C)[C@H]1O[C@]2(C=C[C@@H]1C)C[C@@H]1C[C@@H](C/C=C(\C)[C@@H](O[C@H]3C[C@H](OC)[C@@H](O[C@H]4C[C@H](OC)[C@@H](O)[C@H](C)O4)[C@H](C)O3)[C@@H](C)/C=C/C=C3\CO[C@@H]4[C@H](O)C(C)=C[C@@H](C(=O)O1)[C@]34O)O2.CO[C@H]1C[C@H](O[C@H]2[C@H](C)O[C@@H](O[C@@H]3/C(C)=C/C[C@@H]4C[C@@H](C[C@]5(C=C[C@H](C)[C@@H](C(C)C)O5)O4)OC(=O)[C@@H]4C=C(C)[C@@H](O)[C@H]5OC/C(=C\C=C\[C@@H]3C)[C@]54O)C[C@@H]2OC)O[C@@H](C)[C@@H]1O,1.02
6,CCC(CC)Nc1c([N+](=O)[O-])cc(C)c(C)c1[N+](=O)[O-],0.949
7,Cc1c(COC(=O)[C@@H]2[C@H](/C=C(\Cl)C(F)(F)F)C2(C)C)cccc1-c1ccccc1 (racemic),0.995
8,CS(=O)(=O)c1ccc(C(=O)C2C(=O)CCCC2=O)c([N+](=O)[O-])c1,1.05
9,N#Cc1cc(Br)c(O)c(Br)c1,0.964
10,CNC(=O)CSP(=S)(OC)OC,0.963
11,COP(=S)(OC)SCN1C(=O)c2ccccc2C1=O,0.962
12,OC(Cn1cncn1)(c1ccc(F)cc1)c1ccccc1F (configuration not stated),1.02
13,CN1COCN(Cc2cnc(Cl)s2)/C1=N\[N+](=O)[O-],0.996
14,N#CC(CCc1ccc(Cl)cc1)(Cn1cncn1)c1ccccc1 (configuration not stated),0.934
15,CCSC(C)CC1CC(=O)C(/C(CC)=N/OC/C=C/Cl)=C(O)C1 (mixture of isomers),1.01
16,CCCCc1c(C)nc(NCC)nc1OS(=O)(=O)N(C)C,0.97
17,CCCN(CCC)C(=O)SCc1ccccc1,0.979
18,O=C(O)COc1ccc(Cl)cc1Cl,1.01
19,O=C1C2(Cl)C3(Cl)C4(Cl)C(Cl)(Cl)C5(Cl)C3(Cl)C1(Cl)C5(Cl)C24Cl (configuration not stated),0.934

row,SMILES,relative growth
1,Nc1c(Cl)c(F)nc(OCC(=O)O)c1Cl,1.04
2,Cc1cccc2sc3nncn3c12,0.947
3,O=C(O)CNCP(=O)(O)O,0.979
4,CCNC(=O)NC(=O)/C(C#N)=N/OC,0.981
5,Cc1cc(C2CC2)nc(Nc2ccccc2)n1,0.976
6,COP(=O)(NC(C)=O)SC (configuration not stated),1.02
7,Cc1nnc(-c2ccccc2)c(=O)n1N,0.954
8,Clc1ccc(C(c2ccc(Cl)cc2)C(Cl)(Cl)Cl)cc1,0.985
9,O=C(Nc1ccc(F)cc1F)c1cccnc1Oc1cccc(C(F)(F)F)c1,1.01
10,N#Cc1sc2c(=O)c3ccccc3c(=O)c=2sc1C#N,1.07
11,CC[C@H](C)C1O[C@]2(C=C[C@@H]1C)C[C@@H]1C[C@@H](C/C=C(\C)[C@@H](O[C@H]3C[C@H](OC)[C@@H](O[C@H]4C[C@H](OC)[C@H](NC)[C@H](C)O4)[C@H](C)O3)[C@@H](C)/C=C/C=C3\CO[C@@H]4[C@H](O)C(C)=C[C@@H](C(=O)O1)[C@]34O)O2 (some centres not stated),0.98
12,CNC(=O)Oc1cccc2ccccc12,1.01
13,COP(N)(=O)SC (configuration not stated),0.995
14,COC(=O)NC(=S)Nc1ccccc1NC(=S)NC(=O)OC,0.95
15,COP(=O)(OC)OC=C(Cl)Cl,0.963
16,CC(C)N(C(=O)COc1nnc(C(F)(F)F)s1)c1ccc(F)cc1,0.983
17,CCc1cc(C)cc(CC)c1-c1c(OC(=O)C(C)(C)C)n2n(c1=O)CCOCC2,0.953
18,CNC(=O)ON=C(C)SC,0.946
